GC-A act = GC-A (human) enzyme activation; activation, % at 10 µM; actives 0.14% (n = 370,000); P16066; AID 1671463; HEK293 GC-A cells, cGMP TR-FRET, EC30 ANP; 0% at EC30 ANP, 100% saturating ANP; in the data active = activation above about 40%
Rin1-Abl PPI inh = inhibitors of human Rin1-Abl protein interaction; P00519+Q13671; TR-FRET Rin1/Abl binding, biochemical; inhibition, % at 7.35 µM; actives 0.4% (n = 360,000); in the data active = inhibition above about 5%, passing the limit was not always enough
GC-B act = GC-B (human) receptor activation; P20594; HEK293-GC-B cells, CNP EC30, cGMP TR-FRET; 0% at EC30 CNP, 100% saturating CNP; activation, % at 10 µM; actives 0.11% (n = 370,000);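 active = activation at 10 µM reaching about 35% in either raw or pattern-adjusted values, limit read from the data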
Target sequence (P20594 whole entry, looked up): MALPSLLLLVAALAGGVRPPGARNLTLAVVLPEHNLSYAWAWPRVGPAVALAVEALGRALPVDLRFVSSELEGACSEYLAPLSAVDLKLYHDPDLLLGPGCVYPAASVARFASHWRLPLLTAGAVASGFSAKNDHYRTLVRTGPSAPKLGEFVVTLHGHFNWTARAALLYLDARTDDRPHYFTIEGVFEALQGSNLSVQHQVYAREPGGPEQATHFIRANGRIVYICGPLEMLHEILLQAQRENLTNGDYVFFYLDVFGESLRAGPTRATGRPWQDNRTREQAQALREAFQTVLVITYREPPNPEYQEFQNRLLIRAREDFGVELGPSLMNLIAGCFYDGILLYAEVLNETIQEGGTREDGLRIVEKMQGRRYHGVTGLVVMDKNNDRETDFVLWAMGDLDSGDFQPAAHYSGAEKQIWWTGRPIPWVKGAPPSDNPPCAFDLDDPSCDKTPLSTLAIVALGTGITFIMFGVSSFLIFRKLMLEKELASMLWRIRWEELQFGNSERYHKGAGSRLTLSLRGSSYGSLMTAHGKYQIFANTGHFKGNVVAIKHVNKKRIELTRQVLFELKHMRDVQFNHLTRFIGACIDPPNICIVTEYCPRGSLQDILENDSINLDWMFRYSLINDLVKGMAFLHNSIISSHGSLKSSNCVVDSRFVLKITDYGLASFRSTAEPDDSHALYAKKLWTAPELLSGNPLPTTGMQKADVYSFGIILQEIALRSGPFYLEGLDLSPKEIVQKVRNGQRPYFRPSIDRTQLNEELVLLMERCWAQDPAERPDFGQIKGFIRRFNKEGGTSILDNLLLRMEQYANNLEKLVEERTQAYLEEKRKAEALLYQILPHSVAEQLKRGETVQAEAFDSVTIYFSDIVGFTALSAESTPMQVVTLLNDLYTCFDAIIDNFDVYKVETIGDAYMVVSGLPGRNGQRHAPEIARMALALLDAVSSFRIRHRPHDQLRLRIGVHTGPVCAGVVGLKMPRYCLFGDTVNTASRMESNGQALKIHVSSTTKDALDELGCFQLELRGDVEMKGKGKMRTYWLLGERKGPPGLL
CaV13 FRET inh = Disruptors of the CACNA1D IQ motif to Ca2+-dependent inactivation inhibitor domain association, primary screening, Förster resonance energy transfer in intact living … | HEK cells, CFP/YFP FRET ICDI-IQ, plate reader, 10 min; percent FRET-ratio fall versus neutral wells | inhibition, % at 12.3 µM | actives 0.098% (n = 340,000) | AID 743397;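 active = mean replicate inhibition of at least 30% and at least 1% of replicates passing that level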;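 note: 0% = median of the neutral control wells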
Rin1-Abl confirm = Rin1-Abl interaction inhibition confirmation; shares compounds with Rin1-Abl PPI inh; AID 602124; inhibition, % at 7.35 µM; actives 49% (n = 1,300); TR-FRET Rin1-Abl binding, purified proteins
GFP quench-1 = GFP fluorescence interference artifact | inhibition, % at 6.75 µM | AID 602125 | shares compounds with Rin1-Abl PPI inh | actives 8.5% (n = 1,300) | inhibitors/quenchers counterscreen;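 note: ABL1-eGFP fusion protein alone without its partner RIN1-SBP; 0% = protein with vehicle and 100% = wells lacking protein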
GFP quench DR = quenches GFP in dose response, Rin1-Abl counter-screen | shares compounds with Rin1-Abl PPI inh | GFP fluorescence interference/quenching counterscreen | IC50, µM | 230 tested, under 10 active; call rule not given here;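 note: ABL1-eGFP fusion protein alone without its RIN1 binding partner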
GFP quench-2 = counter-screen for Rin1-Abl interaction inhibitors: GFP fluorescence quenching | 25 tested, under 10 active | GFP fluorescence quenching counterscreen, biochemical | IC50, µM | shares compounds with Rin1-Abl PPI inh; call rule not given here
The depositor's hits bear a star; nt = no result given; ! = not active in a repeat. Compounds with a hit are over-represented: about 0.67% of the library has one in this group of screens. Cut-off read from the data, not from the text of the source, unless noted: active = inhibition above about 6.5%; inactive = the rest.

SMILES	GC-A act	Rin1-Abl PPI inh	GC-B act	CaV13 FRET inh	Rin1-Abl confirm	GFP quench-1	others
COC(=O)c1ccc(CSc2nnnn2-c2ccccc2)o1	1	0	-5	-2	nt	nt
CC1(C)CC(=O)C(C=Nc2cccnc2)=C(O)C1	1	5	2	-5	nt	nt
COCCCn1cc(CN2CC=CS2(=O)=O)nn1	5	nt	-3	nt	nt	nt
O=c1c(-c2ccccc2)coc2c(CN3CCCC3)c(O)ccc12	2	5.9*	0	-10	-2	0
CNC(=O)c1oc(-c2ccc(Cl)cc2)nc1C	2	13*	-1	2	-3	0
CCNc1nc2c(c(=O)n(C)c(=O)n2C)n1Cc1ccc(Cl)cc1	28	1	27	-6	nt	nt
COC(=O)Nc1nc(-c2ccc(F)cc2)c(C)s1	4	5.2*	-4	-2	-2	0
C=CCN(CC#Cc1ccc(C)cc1)Cc1ccc(OC)cc1OC	-2	nt	0	nt	nt	nt
COc1cc(/C=C/C(=O)OCC(=O)N2c3ccccc3CC2C)cc(OC)c1OC (stereo not drawn)	-1	0	-2	-6	nt	nt
COc1ccc2oc(C(=O)NCC(c3ccco3)N(C)C)c(C)c2c1 (stereo not drawn)	0	40*	0	-13	45*	2	GFP quench DR=>68;GFP quench-2=>68
COc1ccc(S[C@]2(C(=O)N(C)C)CC(=O)N(c3ccsc3)[C@@H]2c2ccc(OC)cc2)cc1	-4	nt	0	nt	nt	nt
O=C(CSc1nnc(-c2ccccc2)n1Cc1ccco1)Nc1ccc(OCc2ccccc2)cc1	-2	nt	7	nt	nt	nt
COc1cccc(C(=O)Nc2cccc(SC)c2)c1	0	6.3*	2	-1	0	0
Cc1nn(Cc2c(Cl)cccc2Cl)c(C)c1NC(=O)c1cnn2c(C(F)F)cc(-c3ccccc3)nc12	-2	12*	1	-4	-2	0
Cc1ncc(C[n+]2csc(C)c2C)c(N)n1	-1	9.7*	6	-17	-1	-3
O=C(NC1(O)C(=O)c2ccccc2C1=O)c1c(Cl)cccc1Cl	4	14*	-7	-19	28*	2	GFP quench DR=>68
CC(=O)Nc1ccc(NC(=O)C2CCN(C(=O)c3cccs3)CC2)cc1	-1	47*	5	6	71*	-5	GFP quench DR=>68;GFP quench-2=>68
C[C@@H]1O[C@@H](O[C@H]2[C@H](O)[C@@H](O)[C@H](Oc3c(-c4ccc(O)c(O)c4)oc4cc(O)cc(O)c4c3=O)O[C@@H]2CO)[C@H](O)[C@H](O)[C@H]1O	1	11*	1	-5	11*	3
CCN(CC)c1ccc(C=NN2CCCCCC2)cc1	-1	33*	-6	-7	-2	1
O=C1[C@@H](Oc2ccccc2)[C@@H](c2ccccc2)N1c1cccnc1	-8	13*	-7	-3	10*	-1
CCOC(=O)C1(CC2CC2)CCN(Cc2cn[nH]c2-c2ccccc2)CC1	0	4	0	-5	nt	nt
CCOC(=O)c1[nH]c(=O)[nH]c1CSCCO	-2	8.1*	4	nt	12*	0
COc1ccc(CN(CCN2CCOCC2)C(=O)c2ccccc2C)cc1OC	6	nt	-6	nt	nt	nt
O=C(N[C@@H](Cc1cccnc1)C(=O)N1CCC[C@H]1C(=O)NCCc1ccccc1Cl)C1CCCC1	1	nt	4	-8	nt	nt
O=C(NCc1c(F)cccc1F)C1C2C=CC3(CN(Cc4ccccc4)C(=O)C13)O2 (stereo not drawn)	4	nt	5	nt	nt	nt
SMILES	GC-A act	Rin1-Abl PPI inh	GC-B act	CaV13 FRET inh	Rin1-Abl confirm	GFP quench-1	others
CC(NC(=O)C(=O)c1cn(CC(=O)N2CCOCC2)c2ccccc12)c1ccccc1 (stereo not drawn)	3	18*	-1	-4	-4	1
O=C(Nc1ccc(C(O)(C(F)(F)F)C(F)(F)F)cc1)c1ccc(Cl)cc1	-1	nt	1	nt	nt	nt
CCOc1ccc(CCNC(=O)CN2C(=O)c3cccnc3Oc3ccc(C)cc32)cc1OCC	-2	36*	3	-2	41*	0	GFP quench DR=>67
CCOC(=O)c1c2ccc(OCC(=O)N/N=C/c3ccc(C)cc3)cc2n2ccccc12	4	6	-5	nt	nt	nt
CCCCOC(=O)C1=C(C)NC2(O)c3ccccc3C(=O)C12O (stereo not drawn)	7	7.8*	-1	nt	1	-2
Oc1ccc(C2CNCCc3c2cc(O)c(O)c3Cl)cc1 (stereo not drawn)	1	18*!	3	-6	30*	8.4*
COC(=O)[C@]12C[C@H](CC(=O)NCCC(C)C)C(=O)N(Cc3ccco3)C1=C[C@H](COCc1ccccc1)O[C@@H]2C	1	nt	-3	nt	nt	nt
Cn1c(Cc2cccs2)nnc1SCC(=O)Nc1ccc2c(c1)OCCO2	0	nt	5	nt	nt	nt
Oc1cccc(/C=N/NC(=S)NCCN2CCOCC2)c1O	-1	5.7*	1	-13	0	-3
Cc1ccc(C)c2[nH]c(=O)c(C(c3nnnn3CCc3ccccc3)N3CCOCC3)cc12 (stereo not drawn)	-5	1	-5	-6	nt	nt
O=C(Cn1ncc(N2CCOCC2)c(Cl)c1=O)c1ccc(Cl)cc1	nt	-1	nt	-1	nt	nt
CN(CCc1ccccc1)C(=O)c1ccc(NC(=O)Cc2cccc(NC(=O)C3CCN(C(=O)c4ccccc4)CC3)c2)cc1	2	9.1*	-1	-3	9.1*	1
Cc1cccc2cc(C(c3nnnn3C(C)(C)C)N(Cc3ccco3)CC3CCCO3)c(=O)[nH]c12 (stereo not drawn)	-6	5.8*	-1	-5	9.1*	3
Cc1cccc(C)c1OCc1cc(C(=O)N2CCNC(=O)C2)no1	-2	2	-3	-13	nt	nt
C[C@@H]1NC(=O)N[C@@H]1CCCCCC(=O)O	1	92*	3	-5	95*	0	GFP quench DR=>68
O=C(Nc1ccc(S(=O)(=O)Nc2ccccc2)cc1)C1CC1	-1	11*	1	-6	0	-1
